Only some compounds are listed: those with a hit (about 4.5% of all), similar ones and a draw of the others.
Beta apoptosis – beta cell apoptosis inhibition | 300,000 tested, 0.8% active | protection from apoptosis, % (test concentration not listed) | INS-1E cytokine-induced death, ATP luminescence, 48 h; percent of positive-control rescue, neutral wells zero;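 active = Every replicate reaches about 75%, or at least half do and their mean reaches it too, limit read from the data; inconclusive = At least half of replicates reach the limit but their mean does not; inactive = Under half of replicates reach the limit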;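 also: 0% = cytokine-treated negative control wells and 100% = positive control rescue; higher means more ATP so stronger rescue from cytokine killing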
697 NFkB inh – inhibitors of the PMA/ionomycin-induced NF-kB reporter in 697 B cells; 697 B-cell NF-kB luciferase reporter, 16 h; 330,000 tested, 0.33% active; inhibition, % at 4 µM; AID 435022; in the data active = inhibition above about 35%
Gli-Sufu block – blocks Gli-Sufu signaling in a luciferase reporter. inhibition, % at 5 µM. Sufu-KO-LIGHT fibroblasts, Gli luciferase reporter luminescence. 340,000 tested, 0.74% active;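 active = inhibition above about 55%, limit read from the data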;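 also: 0% = DMSO-treated cells and 100% = wells with medium but no cells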
Jurkat NFkB inh – inhibitors of the PMA/ionomycin-induced NF-kB reporter in Jurkat cells; PMA/ionomycin-induced NF-kB luciferase reporter, luminescence; inhibition, % at 4 µM; 330,000 tested, 0.53% active; AID 435003; in the data active = inhibition above about 50%
Mdm2 MdmX PPI – inhibitors of human Mdm2/MdmX interaction; O15151+Q00987; SaOS-2 split-luciferase Mdm2/MdmX complementation, luminescence; inhibition, % at 8 µM; 330,000 tested, 3% active; AID 485346;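 active = inhibition of at least 50% at 8 µM in the primary screen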
Target sequence (O15151 whole entry, looked up): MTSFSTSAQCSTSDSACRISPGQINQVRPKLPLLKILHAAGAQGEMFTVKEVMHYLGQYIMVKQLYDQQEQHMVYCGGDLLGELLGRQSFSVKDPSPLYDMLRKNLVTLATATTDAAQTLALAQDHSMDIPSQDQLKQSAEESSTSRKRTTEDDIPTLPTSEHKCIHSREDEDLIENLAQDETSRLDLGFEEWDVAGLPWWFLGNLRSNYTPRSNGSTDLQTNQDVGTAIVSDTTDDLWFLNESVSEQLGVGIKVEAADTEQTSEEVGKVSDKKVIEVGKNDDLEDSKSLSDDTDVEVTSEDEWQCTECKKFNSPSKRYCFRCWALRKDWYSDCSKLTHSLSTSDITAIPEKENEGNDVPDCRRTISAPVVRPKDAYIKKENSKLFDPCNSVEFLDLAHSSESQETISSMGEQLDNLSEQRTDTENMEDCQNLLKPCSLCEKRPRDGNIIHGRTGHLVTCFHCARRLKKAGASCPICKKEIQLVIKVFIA
Target sequence (Q00987 whole entry, looked up): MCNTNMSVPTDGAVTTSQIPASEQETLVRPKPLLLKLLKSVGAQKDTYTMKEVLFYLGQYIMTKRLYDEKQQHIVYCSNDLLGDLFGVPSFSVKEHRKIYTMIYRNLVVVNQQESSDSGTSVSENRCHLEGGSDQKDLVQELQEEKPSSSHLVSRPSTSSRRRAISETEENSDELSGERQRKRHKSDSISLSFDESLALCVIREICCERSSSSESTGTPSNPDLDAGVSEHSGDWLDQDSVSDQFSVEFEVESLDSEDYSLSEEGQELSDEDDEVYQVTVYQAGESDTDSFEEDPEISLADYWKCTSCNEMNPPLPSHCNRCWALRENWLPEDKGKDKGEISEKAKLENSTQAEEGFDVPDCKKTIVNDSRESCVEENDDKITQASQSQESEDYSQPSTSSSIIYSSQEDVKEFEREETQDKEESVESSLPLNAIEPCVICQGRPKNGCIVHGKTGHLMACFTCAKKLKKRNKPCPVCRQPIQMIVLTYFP
CSC inhib – cancer stem cell inhibition. cancer stem cell-like cells viability, luminescence. inhibition, % at 7.5 µM. 300,000 tested, 1.1% active; in the data active = inhibition above about 75%; inconclusive = no clear call, values can overlap the other calls; tested in HMLE shEcad cells
Mdm2 MdmX conf – confirmation of human Mdm2/MdmX interaction inhibitors | shares compounds with Mdm2 MdmX PPI | Mdm2-MdmX binding, luminescent assay | inhibition, % at 8 µM | 10,000 tested, 55% active; in the data active = inhibition above about 40%
FLuc counter – counter-screen for Mdm2/MdmX inhibitors: full-length luciferase | 6,200 tested, 77% active | SaOS-2 full-length luciferase counterscreen, luminescence | shares compounds with Mdm2 MdmX PPI | inhibition, % at 8 µM;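 active = mean inhibition at 8 µM reaching about 37%, which flags the compound as non-specific, limit read from the data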;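 also: p53-null SaOS-2 cells with luciferase driven by a doxycycline-inducible promoter; compound on cells about two nights before reading with doxycycline added after day one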
The depositor's hits bear a star; ? = inconclusive; nt = not tested or not shown.

SMILES	Beta apoptosis	697 NFkB inh	Gli-Sufu block	Jurkat NFkB inh	Mdm2 MdmX PPI	CSC inhib	Mdm2 MdmX conf	FLuc counter
CSc1ccc(-c2nnn(CC(=O)NCc3ccccc3)n2)cc1	2	-10	3	12	50	31	30	nt
CN(C)CCOc1ccc(-c2c(-c3ccsc3)sc3ccccc23)cc1	1	21	17	-2	93*	104*	33	nt
Nc1nonc1-n1nnc(C(=O)N/N=C/c2ccc(OCc3ccccc3)cc2)c1CNc1ccccc1	5	0	0	-10	77*	13	10	nt
COc1ccc(OCCn2cc(/C=C(\C#N)C(=O)NCc3ccco3)c3ccccc32)cc1	4	15	-9	3	75*	2	42*	51*
O=C(c1cc(COc2ccc3ncccc3c2)on1)N1CCCC(O)C1 (stereo not given)	1	1	29	7	-12	-7	nt	nt
FC(F)Sc1ccc(NC2=NCCCCC2)cc1	-11	8	8	-10	14	15	nt	nt
CCC1(c2ccccc2)NC(=O)N(CC(=O)NCc2ccc(C)cc2)C1=O (stereo not given)	-5	23	10	14	29	-10	nt	nt
COc1cccc(NC(=O)c2ccc3nc(C)sc3c2)c1	0	-47	-96	-76	-38	1	nt	nt
COc1cccc(CN(C)C(=O)c2cc(-c3cccs3)nc3ccccc23)c1	3	17	10	-10	58*	4	43*	61*
CC(C)(C)n1nc2c(c1NC(=O)c1cccc(Cl)c1)CS(=O)(=O)C2	-10	-14	24	15	14	-2	nt	nt
CCOC(=O)c1sc(NC(=O)CSc2ccccn2)c(C#N)c1C	nt	8	-8	9	74*	-4	23	nt
O=C1c2cccc3c([N+](=O)[O-])ccc(c23)C(=O)N1CCc1ccccn1	-5	6	8	29	96*	70	9	nt
Cc1nc(OCc2ccccc2)c2ccccc2n1	4	-10	12	13	9	6	nt	nt
O=C(Nc1cccc(O)c1)c1cc2nc(-c3ccccc3)cc(-c3ccccc3)n2n1	10	8	5	11	18	-3	nt	nt
COc1cc(NC(=O)c2oc3ccccc3c2C)ccc1NC(=O)c1ccco1	0	-23	34	-20	63*	nt	32	56*
CCN(C[C@H]1N[C@@](CC)(C(=O)OC)[C@H]2C(=O)N(C)C(=O)[C@@H]12)C(=O)COC	nt	14	1	8	13	nt	nt	nt
Nc1nc(C2CC2)c(Sc2sc(N)nc2C2CC2)s1	-22	-105	-1	-4	51*	31	38	119*
Cc1cccn2c(=O)c3cc(C(=O)NC4CCCCC4)c(=N)n(Cc4ccccc4)c3nc12	12	33	49	10	93*	10	31	nt
COC(=O)c1ccccc1NC(=O)c1ccc2c(c1)OCCCO2	-2	-88	-50	-24	11	-9	nt	nt
COc1ccc(S(=O)(=O)N2CCOCC2)cc1NC(=O)Cc1ccc2c(c1)OCCO2	3	5	3	-33	6	nt	nt	nt
O=C(CSc1ccccn1)Nc1ccc(NC(=O)CSc2ccccn2)cc1	-2	3	-8	-4	17	-17	nt	nt
COc1ccc(CCNC(=O)c2cc3c(=O)n4ccccc4nc3n(CCCN3CCOCC3)c2=N)cc1OC	6	-12	28	11	10	5	nt	nt
Oc1ccccc1/C=N/Nc1nccnc1Cl	94*	-72	57*	20	71*	88*	65*	31
C[C@@H](NC(=O)c1[nH]cnc1C(=O)Nc1ccc(Cl)cc1)c1ccccc1	14	4	2	4	60*	48	45*	62*

From PubChem BioAssay
